From PubChem BioAssay (Tox21)
Several values for one entry are separate records, joined by “and”; a condition that tells them apart may be missing. Identical values can stand only once. Results filed as inconclusive are left out. Entries that show only a call come without a potency. Activity calls are given as the source filed them. Unless noted, calls come from the whole dose curve; as a rule, active = well fitted curve in the direction sought with a large enough effect in the repeat runs; inconclusive = weak or mixed curves; inactive = no such curve, though single readings can be large; an effect the other way counts as inactive or inconclusive.

How the values were obtained:
[1] = qHTS assay to identify small molecule antagonists of the peroxisome proliferator-activated receptor delta (PPARd) signaling pathway - cell viability counter screen (AID 743213); settings: PPARd-bla HEK293H viability, CellTiter-Glo luminescence, 17 h; series mostly up to 62 µM; note: nearly all actives have a fitted effect of over 50% in size; note: potency is the fitted concentration of half-maximal effect
In short: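 HEK293H PPARd UAS-bla cells, 5 h pre-incubation, compound + L165041 300 nM final, 17 h 37 C; B/G FRET substrate 2 h RT; then CellTiter-Glo 30 min RT, luminescence.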

[2] = qHTS assay to identify small molecule antagonists of the farnesoid-X-receptor (FXR) signaling pathway - cell viability counter screen (AID 743221; active = well fitted cell-killing curve with a large enough effect in the repeat runs, not every such curve was filed as active; note: nearly all actives have a fitted effect of over 50% in size; note: potency is the fitted concentration of half-maximal effect); settings: FXR-bla HEK293T viability, CellTiter-Glo luminescence, 16 h; series mostly up to 62.6 µM
In short: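 GeneBLAzer FXR-UAS-bla HEK 293T cells, compound plus chenodeoxycholic acid (50 uM final), 16 h at 37 C. CellTiter-Glo added to the same wells after the beta-lactamase read; luminescence read after 30 min at room temperature as viability.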

[3] = biological target: Vitamin D3 receptor (Homo sapiens) (UniProt P11473); assay: qHTS assay to identify small molecule antagonists of the vitamin D receptor (VDR) signaling pathway (AID 743223; active = well fitted inhibition curve with a large enough effect in the signal ratio in the repeat runs, not every such curve was filed as active; the % refers to the signal ratio); settings: VDR-UAS-bla HEK293T, beta-lactamase FRET ratio, 16 h; series mostly up to 61 µM
In short: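 VDR-bla cells were treated with compound plus 3 nM final 1alpha,25-dihydroxyvitamin D3 for 16 h at 37C. Beta-lactamase reporter read by B/G FRET substrate fluorescence after 2 h at room temperature. qHTS format.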

[4] = qHTS assay to identify small molecule agonists of the vitamin D receptor (VDR) signaling pathway - cell viability counter screen (AID 743224); settings: VDR-bla HEK293T viability, CellTiter-Glo luminescence, 16 h; series mostly up to 62.6 µM; note: nearly all actives have a fitted effect of over 50% in size; note: potency is the fitted concentration of half-maximal effect
In short: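 Cells: VDR-bla, 2,000/well, settled 4 h. Treatment: compounds in DMSO, 16 h, 37C/5% CO2. Readout: CellTiter-Glo luminescence after 30 min RT.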

[5] = qHTS assay to identify small molecule antagonists of the vitamin D receptor (VDR) signaling pathway - cell viability counter screen (AID 743225); settings: VDR-bla HEK293T viability, CellTiter-Glo luminescence, 16 h; series mostly up to 61 µM; note: nearly all actives have a fitted effect of over 50% in size; note: potency is the fitted concentration of half-maximal effect
In short: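 VDR-UAS-bla HEK 293T cells were plated and incubated 4 h at 37C, then dosed with compound plus 3 nM (final) 1-alpha,25-dihydroxyvitamin D3 for 16 h. After the 2 h beta-lactamase read, viability in the same wells was read as CellTiter-Glo luminescence after 30 min at room temperature.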

[6] = qHTS assay to identify small molecule agonists of the NFkB signaling pathway - cell viability counter screen (AID 1159515; calls by dose curve; note: nearly all actives have a fitted effect of over 55% in size; note: potency is the fitted concentration of half-maximal effect); settings: NFkB-bla ME-180 viability, CellTiter-Glo luminescence, 5 h; series mostly up to 61 µM
In short: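 Cells are seeded (2,000 NFkB-bla ME-180 per well), rested overnight, and dosed with DMSO-dissolved compounds for 5 hr at 37 C. Viability is then read by CellTiter-Glo luminescence after 30 min at room temperature.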

[7] = qHTS assay to identify small molecule agonists of the endoplasmic reticulum stress response signaling pathway - cell viability counter screen (AID 1159517; calls by dose curve; note: nearly all actives have a fitted effect of over 50% in size; note: potency is the fitted concentration of half-maximal effect); settings: ESRE-bla HeLa viability, CellTiter-Glo luminescence, 5 h; series mostly up to 61 µM
In short: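 Cpd-treated ESRE-bla HeLa (5 hr, 37 C) → LiveBLAzer 2 hr RT → CellTiter-Glo 30 min RT → luminescence.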

[8] = qHTS assay to identify small molecule antagonists of the retinoid-related orphan receptor gamma (ROR-gamma) signaling pathway - cell viability counter screen (AID 1159520); settings: Tet-on RORgamma CHO cells viability, ATP luminescence, 16 h; series mostly up to 92.4 µM; note: nearly all actives have a fitted effect of over 50% in size; note: potency is the fitted concentration of half-maximal effect
In short: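 Tet-on ROR gamma CHO cells (1,000/well) were plated 4 hr, given compounds in DMSO for 2 hr at 37 C, then induced with 1 uM final doxycycline for 16 hr. Viability was read as ATP by CellTiter-Glo luminescence after 30 min.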

[9] = biological target: Nuclear receptor ROR-gamma (Homo sapiens) (UniProt P51449); assay: qHTS assay to identify small molecule antagonists of the retinoid-related orphan receptor gamma (ROR-gamma) signaling pathway (AID 1159521; note: nearly all actives have a fitted effect of over 50% in size; note: potency is the fitted concentration of half-maximal effect); settings: Tet-on RORgamma CHO cells, RORE-luciferase, 16 h; series mostly up to 92.4 µM
In short: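 Tet-on ROR-gamma CHO cells with ROR response element-luciferase reporter; compounds added 2 hr before 1 uM doxycycline induction, then 16 hr at 37 C. Antagonism scored as decreased ONE-Glo luminescence.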

[10] = qHTS assay to identify small molecule agonists of the AP-1 signaling pathway - cell viability counter screen (AID 1159525; calls by dose curve; note: nearly all actives have a fitted effect of over 55% in size; note: potency is the fitted concentration of half-maximal effect); settings: ME-180 AP-1-bla cells viability, ATP luminescence, 5 h; series mostly up to 76.8 µM
In short: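 Each titration point was normalised to DMSO and tetra n-octyl ammonium bromide controls. The read was Cell Titer Glo luminescence after 30 min at RT, following 5 h compound exposure of ME-180 AP-1-bla cells at 37 °C.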

[11] = qHTS assay to identify small molecule agonists of the AP-1 signaling pathway (AID 1159526; calls by dose curve); settings: ME-180 (cervical carcinoma) AP-1-bla reporter, beta-lactamase FRET ratio, 5 h; series mostly up to 76.8 µM
[12] = qHTS assay to identify small molecule agonists of the peroxisome proliferator-activated receptor delta (PPARd) signaling pathway - cell viability counter screen (AID 743211); settings: PPARd-bla HEK293H viability, CellTiter-Glo luminescence, 17 h; series mostly up to 62.6 µM; note: nearly all actives have a fitted effect of over 55% in size; note: potency is the fitted concentration of half-maximal effect
In short: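 PPARd-bla HEK293H cells (3000/well) were pre-incubated 5 h at 37 C, then exposed to compound for 17 h at 37 C. After 2 h with LiveBLAzer substrate, CellTiter-Glo was added to the same wells; luminescence read after 30 min at room temperature.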

[13] = qHTS assay to identify small molecule agonists of the farnesoid-X-receptor (FXR) signaling pathway - cell viability counter screen (AID 743218); settings: FXR-bla HEK293T viability, CellTiter-Glo luminescence, 16 h; series mostly up to 62.6 µM; note: nearly all actives have a fitted effect of over 45% in size; note: potency is the fitted concentration of half-maximal effect
In short: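 Cells were seeded, left 5 h at 37 C and 5% CO2, then dosed with compound in DMSO for 16 h. After the beta-lactamase FRET read, CellTiter-Glo was added and luminescence measured 30 min later.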

[14] = biological target: Peroxisome proliferator-activated receptor delta (Homo sapiens) (UniProt Q03181); assay: qHTS assay to identify small molecule agonists of the peroxisome proliferator-activated receptor delta (PPARd) signaling pathway (AID 743212; calls by dose curve; note: potency is the fitted concentration of half-maximal effect); settings: HEK293H PPARd-UAS-bla, beta-lactamase FRET ratio, 17 h; series mostly up to 62.6 µM
In short: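 Cells expressing a UAS-driven beta-lactamase reporter (PPARd-bla HEK293H) were given test compounds after a 5 h settle and kept at 37 C. Reporter activity was then measured as FRET fluorescence using LiveBLAzer B/G substrate.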

[15] = biological target: Peroxisome proliferator-activated receptor delta (Homo sapiens) (UniProt Q03181); assay: qHTS assay to identify small molecule antagonists of the peroxisome proliferator-activated receptor delta (PPARd) signaling pathway (AID 743215; active = well fitted inhibition curve with a large enough effect in the signal ratio in the repeat runs, not every such curve was filed as active; the % refers to the signal ratio;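 note: cells stimulated with agonist L165041 at 300 nM final during compound exposure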; note: potency is the fitted concentration of half-maximal effect); settings: HEK293H PPARd-UAS-bla, beta-lactamase FRET ratio, antagonist, 17 h; series mostly up to 62 µM
In short: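 Cells: HEK293H with a UAS-driven beta-lactamase reporter responsive to PPARd. Compounds were co-added with L165041 (300 nM, final) and incubated 17 h at 37 C before a 2 h room-temperature FRET substrate step and fluorescence reading.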

[16] = biological target: Retinoic acid receptor RXR-alpha (Homo sapiens) (UniProt P19793); assay: qHTS assay to identify small molecule agonists of the RXR signaling pathway (AID 1159527; calls by dose curve; note: nearly all actives have a fitted effect of over 35% in size); settings: HEK293T RXRa-UAS-bla, beta-lactamase ratio, 16 h; series mostly up to 76.8 µM
In short: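 GeneBLAzer RXR-alpha-UAS-bla HEK 293T cells in 2% charcoal-stripped FBS medium were exposed to compounds for 16 hr at 37 C in agonist mode. Beta-lactamase reporter read as 460/530 nm FRET ratio after 2 hr substrate loading.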

[17] = biological target: Vitamin D3 receptor (Homo sapiens) (UniProt P11473); assay: qHTS assay to identify small molecule agonists of the vitamin D receptor (VDR) signaling pathway (AID 743222; calls by dose curve); settings: HEK293T VDR-UAS-bla, beta-lactamase FRET ratio, 16 h; series mostly up to 63.5 µM
In short: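 Cells carrying a VDR-driven beta-lactamase reporter are seeded at 2,000 per well and rested 4 h. Compounds in DMSO are added for 16 h at 37C, and FRET substrate fluorescence is measured after 2 h at room temperature.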

[18] = biological target: Bile acid receptor (Homo sapiens) (UniProt Q96RI1); assay: qHTS assay to identify small molecule agonists of the farnesoid-X-receptor (FXR) signaling pathway (AID 743220; active = well fitted activation curve with a large enough effect in the signal ratio in the repeat runs, not every such curve was filed as active; the % refers to the signal ratio); settings: HEK293T FXR-UAS-bla, beta-lactamase FRET ratio, 16 h; series mostly up to 62.6 µM
In short: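 FXR-UAS-bla HEK 293T cells carrying a UAS-driven beta-lactamase reporter were plated for 5 h at 37C/5% CO2, then exposed to DMSO-dissolved Tox21 10K compounds for 16 h at 37C. A LiveBLAzer B/G FRET substrate was loaded for 2 h at room temperature before fluorescence reading.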

[19] = qHTS assay to identify small molecule agonists of the endoplasmic reticulum stress response signaling pathway (AID 1159516; active = well fitted activation curve with a large enough effect in the signal ratio in the repeat runs, not every such curve was filed as active; the % refers to the signal ratio); settings: ESRE-bla HeLa, ER stress beta-lactamase reporter, 5 h; series mostly up to 61 µM
In short: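 Cells are seeded at 1,500 per well and incubated overnight. Compounds in DMSO are added for 5 hr at 37 C, then beta-lactamase FRET substrate for 2 hr at room temperature, and fluorescence at 460 and 530 nm is measured.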

Chain of Retinoic acid receptor RXR-alpha (Homo sapiens) (P19793 whole entry, looked up): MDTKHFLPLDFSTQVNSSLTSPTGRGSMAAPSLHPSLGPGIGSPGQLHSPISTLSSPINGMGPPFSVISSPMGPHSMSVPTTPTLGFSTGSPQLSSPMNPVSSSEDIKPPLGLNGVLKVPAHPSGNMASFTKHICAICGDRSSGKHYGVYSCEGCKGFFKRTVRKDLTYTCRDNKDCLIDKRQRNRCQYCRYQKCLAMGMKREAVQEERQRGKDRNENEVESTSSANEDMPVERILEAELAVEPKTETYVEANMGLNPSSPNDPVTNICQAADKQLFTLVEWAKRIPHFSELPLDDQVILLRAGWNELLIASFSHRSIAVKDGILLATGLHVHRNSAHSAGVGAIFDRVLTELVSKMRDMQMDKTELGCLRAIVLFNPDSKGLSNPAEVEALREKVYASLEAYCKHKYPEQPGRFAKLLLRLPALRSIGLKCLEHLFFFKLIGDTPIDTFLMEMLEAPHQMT
Chain of Peroxisome proliferator-activated receptor delta (Homo sapiens) (Q03181 whole entry, looked up): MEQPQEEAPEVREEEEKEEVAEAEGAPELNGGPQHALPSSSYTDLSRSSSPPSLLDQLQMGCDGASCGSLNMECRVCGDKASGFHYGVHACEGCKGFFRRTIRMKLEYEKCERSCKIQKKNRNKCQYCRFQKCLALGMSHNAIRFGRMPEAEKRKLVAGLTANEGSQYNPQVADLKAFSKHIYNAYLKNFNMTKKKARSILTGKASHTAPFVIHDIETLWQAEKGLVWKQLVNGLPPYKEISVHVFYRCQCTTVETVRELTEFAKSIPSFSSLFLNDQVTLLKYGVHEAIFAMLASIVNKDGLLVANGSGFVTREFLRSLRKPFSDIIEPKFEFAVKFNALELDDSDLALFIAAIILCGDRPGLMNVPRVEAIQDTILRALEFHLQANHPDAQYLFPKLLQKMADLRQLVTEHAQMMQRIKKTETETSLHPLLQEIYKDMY
Chain of Vitamin D3 receptor (Homo sapiens) (P11473 whole entry, looked up): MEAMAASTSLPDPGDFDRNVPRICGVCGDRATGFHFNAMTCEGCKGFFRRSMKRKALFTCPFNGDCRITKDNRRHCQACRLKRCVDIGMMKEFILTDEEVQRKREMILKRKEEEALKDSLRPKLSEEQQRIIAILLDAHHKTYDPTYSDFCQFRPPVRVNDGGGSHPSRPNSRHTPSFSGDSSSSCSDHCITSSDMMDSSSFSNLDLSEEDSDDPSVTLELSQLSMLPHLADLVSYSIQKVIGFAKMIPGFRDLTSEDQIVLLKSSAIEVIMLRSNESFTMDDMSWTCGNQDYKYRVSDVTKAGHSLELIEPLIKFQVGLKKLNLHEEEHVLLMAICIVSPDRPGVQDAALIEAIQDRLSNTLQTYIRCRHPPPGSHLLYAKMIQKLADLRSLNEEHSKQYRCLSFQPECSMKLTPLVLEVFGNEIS
Chain of Bile acid receptor (Homo sapiens) (Q96RI1 whole entry, looked up): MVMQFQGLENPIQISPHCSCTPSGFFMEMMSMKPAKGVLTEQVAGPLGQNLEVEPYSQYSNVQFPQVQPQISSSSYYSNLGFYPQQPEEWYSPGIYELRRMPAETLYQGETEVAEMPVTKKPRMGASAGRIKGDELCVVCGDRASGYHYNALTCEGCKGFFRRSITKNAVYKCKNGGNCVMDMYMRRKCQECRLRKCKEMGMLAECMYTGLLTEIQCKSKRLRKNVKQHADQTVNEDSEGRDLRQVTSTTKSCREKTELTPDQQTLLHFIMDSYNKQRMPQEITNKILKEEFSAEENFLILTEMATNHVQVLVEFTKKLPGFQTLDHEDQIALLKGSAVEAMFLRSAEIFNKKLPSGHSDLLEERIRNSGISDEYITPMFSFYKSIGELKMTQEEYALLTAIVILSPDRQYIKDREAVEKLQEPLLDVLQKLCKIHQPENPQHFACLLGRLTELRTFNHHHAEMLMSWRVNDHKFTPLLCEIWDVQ

SMILES	Potency [1]	Potency [2]	Potency [3]	Potency [4]	Potency [5]	Potency [6]	Potency [7]	Potency [8]	Potency [9]	Potency [10]	Potency [11]	Potency [12]	Potency [13]	Potency [14]	Potency [15]	Potency [16]	Potency [17]	Potency [18]	Potency [19]
C[C@]12C/C(=C/O)C(=O)C[C@@H]1CC[C@@H]1[C@@H]2CC[C@@]2(C)[C@H]1CC[C@]2(C)O	inactive	inactive	inactive	inactive	inactive	inactive	24.8 µM (active) and 16.9 µM (active)	61.7 µM (active)	30.9 µM (active) and 29.8 µM (active)	inactive	inactive								
CC(C)N(C(=O)CCl)c1ccccc1				inactive	inactive	inactive	inactive	27.3 µM (active) and 30.6 µM (active)		inactive	inactive	49 µM (active) and 43.6 µM (active)							
CC(=O)[O][Pb]([c]1ccccc1)([c]1ccccc1)[c]1ccccc1		1100 nM (active)		1550 nM (active)	977 nM (active)	871 nM (active)	24.5 µM (active)	0.77 µM (active)	193 nM (active)	15500 nM (active)		1.23 µM (active)	549 nM (active)						
Cc1cccc(Cc2cnc[nH]2)c1C		inactive	inactive	inactive	inactive	inactive	inactive	inactive	inactive	inactive		inactive	inactive	inactive	inactive	inactive			
C=CC(=O)[O][Sn]([CH2]CCC)([CH2]CCC)[CH2]CCC	3470 nM (active)	3890 nM (active)		1380 nM (active)		977 nM (active)	0.977 µM (active)	1.09 µM (active)	611 nM (active)	2450 nM (active)		1.95 µM (active)			776 nM (active)				
CC(Cc1ccc(OCC(=O)O)cc1)NCC(O)c1csc(C(F)(F)F)n1 (stereo not given)	inactive	inactive	inactive		inactive	inactive	inactive	inactive	inactive	inactive	inactive	inactive	inactive						
Cc1ccc([N+](=O)[O-])[c]2c1[O][Hg]2				3760 nM (active)	3010 nM (active)	6010 nM (active)	23.9 µM (active)	1.19 µM (active)	376 nM (active)	6010 nM (active)		1.88 µM (active)	2370 nM (active)	29800 nM (active)					
O=C(N[C@H]1N=C(c2ccccc2F)c2cccc3c2N(CC3)C1=O)c1cc2ccccc2[nH]1		inactive	inactive	inactive	inactive	inactive	inactive	inactive	inactive	inactive		inactive	inactive	inactive	inactive	inactive	inactive		
CC(C)C(Nc1ccc(C(F)(F)F)cc1Cl)C(=O)OC(C#N)c1cccc(Oc2ccccc2)c1 (stereo not given)	inactive	inactive			inactive	inactive	inactive	inactive	inactive	inactive			inactive		inactive	inactive	inactive		
CCN(CC)CCN1C(=O)CN=C(c2ccccc2F)c2cc(Cl)ccc21	inactive	inactive	inactive	inactive	inactive		inactive	inactive	inactive	inactive	inactive	inactive	inactive	inactive	inactive		inactive	inactive	inactive
C=C(C)C(=O)[O][Sn]([CH2]CCC)([CH2]CCC)[CH2]CCC	1550 nM (active)			490 nM (active)	1950 nM (active)	436 nM (active)	0.692 µM (active)	1.37 µM (active)	306 nM (active)	977 nM (active)		0.871 µM (active)	616 nM (active)						
N#Cc1sc2c(=O)c3ccccc3c(=O)c=2sc1C#N	12300 nM (active)	34700 nM (active)		4900 nM (active)	11000 nM (active)	1950 nM (active)	6.92 µM (active)	2.17 µM (active)	13700 nM (active)	389 nM (active)		7.76 µM (active)						inactive	
